Test results as given in PubChem BioAssay AID1159580 (chemical genetic matrix, 2015).
Among all 5,500 compounds or so, about 2,000 (36%) were called active. About 18% were inconclusive and are not listed. Rule as the data show it: active = normalized growth mostly below about 0.91 (no sharp cut-off); inconclusive = no clear call, values can overlap the other calls; inactive = mostly above about 0.92. The list shows a part of the results.

Assay: chemical genetic growth profiling, strain panel (AID 1159580);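 also: tested at 20 µM; growth read once vehicle control cultures reached saturation at 30 °C; 1 = growth at the plate median or of vehicle wells; lower values mean less growth of the strain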
Details: growth OD

Measured: normalized growth

NCC(=O)c1ccccc1
inactive: S. cerevisiae deletion strains, locus YJR075W, strain HOC1, stronger effect = lower value 1.05 | S. cerevisiae deletion strains, locus YKL009W, strain mrt4, stronger effect = lower value 0.981 | S. cerevisiae deletion strains, locus YKL068W, stronger effect = lower value 1 | S. cerevisiae deletion strains, locus YKL085W, strain MDH1 (second series), stronger effect = lower value 0.988 | S. cerevisiae deletion strains, locus YKL085W, strain MDH1, stronger effect = lower value 0.988 | S. cerevisiae deletion strains, locus YKL160W, strain elf1, stronger effect = lower value 1 | S. cerevisiae deletion strains, locus YKL190W, strain CNB1, stronger effect = lower value 1.02 | S. cerevisiae deletion strains, locus YKR001C, strain vps1, stronger effect = lower value 0.988 | S. cerevisiae deletion strains, locus YKR026C, strain gcn3, stronger effect = lower value 1 | S. cerevisiae deletion strains, locus YKR091W, strain srl3, stronger effect = lower value 0.997 | S. cerevisiae deletion strains, locus YLL001W, strain dnm1, stronger effect = lower value 1 | S. cerevisiae deletion strains, locus YLL026W, stronger effect = lower value 1 | S. cerevisiae deletion strains, locus YLL041C, strain sdh2, stronger effect = lower value 1 | S. cerevisiae deletion strains, locus YLR027C, strain aat2, stronger effect = lower value 0.997 | S. cerevisiae deletion strains, locus YLR039C, strain RIC1, stronger effect = lower value 1.03 | S. cerevisiae deletion strains, locus YLR058C, strain SHM2, stronger effect = lower value 1.02 | S. cerevisiae deletion strains, locus YLR102C, strain apc9, stronger effect = lower value 0.988 | S. cerevisiae deletion strains, locus YLR113W, strain HOG1, stronger effect = lower value 1.07 | S. cerevisiae deletion strains, locus YLR221C, strain rsa3, stronger effect = lower value 1.02 | S. cerevisiae deletion strains, locus YLR258W, strain gsy2, stronger effect = lower value 0.977 | S. cerevisiae deletion strains, locus YLR262C, strain YPT6 (second series), stronger effect = lower value 1.03 | S. cerevisiae deletion strains, locus YLR262C, strain YPT6, stronger effect = lower value 1.02 | S. cerevisiae deletion strains, locus YLR268W, strain sec22, stronger effect = lower value 0.986 | S. cerevisiae deletion strains, locus YLR320W, strain mms22, stronger effect = lower value 0.991 | S. cerevisiae deletion strains, locus YLR330W, strain CHS5, stronger effect = lower value 1.02 | S. cerevisiae deletion strains, locus YLR342W, strain FKS1 (second series), stronger effect = lower value 0.988 | S. cerevisiae deletion strains, locus YLR342W, strain FKS1, stronger effect = lower value 0.992 | S. cerevisiae deletion strains, locus YLR357W, strain rsc2, stronger effect = lower value 0.966 | S. cerevisiae deletion strains, locus YLR370C, strain arc18, stronger effect = lower value 1.01 | S. cerevisiae deletion strains, locus YLR371W, strain rom2, stronger effect = lower value 0.993 | S. cerevisiae deletion strains, locus YLR384C, strain iki3, stronger effect = lower value 1.01 | S. cerevisiae deletion strains, locus YLR418C, strain cdc73, stronger effect = lower value 1 | S. cerevisiae deletion strains, locus YML016C, strain PPZ1, stronger effect = lower value 1.02 | S. cerevisiae deletion strains, locus YML032C, strain rad52, stronger effect = lower value 0.986 | S. cerevisiae deletion strains, locus YML120C, strain ndi1, stronger effect = lower value 0.989 | S. cerevisiae deletion strains, locus YML124C, strain tub3, stronger effect = lower value 0.993 | S. cerevisiae deletion strains, locus YMR058W, strain fet3, stronger effect = lower value 1.01 | S. cerevisiae deletion strains, locus YMR078C, strain ctf18, stronger effect = lower value 1 | S. cerevisiae deletion strains, locus YMR125W, strain sto1, stronger effect = lower value 1.01 | S. cerevisiae deletion strains, locus YMR129W, stronger effect = lower value 1 | S. cerevisiae deletion strains, locus YMR205C, strain PFK2, stronger effect = lower value 1.01 | S. cerevisiae deletion strains, locus YMR223W, strain ubp8, stronger effect = lower value 0.987 | S. cerevisiae deletion strains, locus YMR231W, strain pep5, stronger effect = lower value 0.992 | S. cerevisiae deletion strains, locus YMR263W, strain SAP30, stronger effect = lower value 1.04 | S. cerevisiae deletion strains, locus YMR307W, strain GAS1, stronger effect = lower value 1.02 | S. cerevisiae deletion strains, locus YNL067W, strain RPL9B, stronger effect = lower value 1.04 | S. cerevisiae deletion strains, locus YNL071W, strain lat1, stronger effect = lower value 0.998 | S. cerevisiae deletion strains, locus YNL128W, strain TEP1, stronger effect = lower value 1.05 | S. cerevisiae deletion strains, locus YNL153C, strain GIM3, stronger effect = lower value 1.02 | S. cerevisiae deletion strains, locus YNL183C, strain NPR1, stronger effect = lower value 0.995 | S. cerevisiae deletion strains, locus YNL209W, strain ssb2, stronger effect = lower value 1 | S. cerevisiae deletion strains, locus YNL233W, strain BNI4, stronger effect = lower value 1.02 | S. cerevisiae deletion strains, locus YNL248C, strain rpa49, stronger effect = lower value 0.99 | S. cerevisiae deletion strains, locus YNL250W, strain rad50, stronger effect = lower value 0.985 | S. cerevisiae deletion strains, locus YNL271C, strain bni1, stronger effect = lower value 0.986 | S. cerevisiae deletion strains, locus YNL298W, strain CLA4, stronger effect = lower value 0.994 | S. cerevisiae deletion strains, locus YNL307C, strain MCK1, stronger effect = lower value 0.987 | S. cerevisiae deletion strains, locus YNL322C, strain KRE1 (second series), stronger effect = lower value 0.989 | S. cerevisiae deletion strains, locus YNL322C, strain KRE1, stronger effect = lower value 1.03 | S. cerevisiae deletion strains, locus YNR049C, strain mso1, stronger effect = lower value 1.02 | S. cerevisiae deletion strains, locus YNR052C, strain pop2, stronger effect = lower value 0.995 | S. cerevisiae deletion strains, locus YOL006C, strain TOP1, stronger effect = lower value 1.09 | S. cerevisiae deletion strains, locus YOL012C, strain htz1 1.45 | S. cerevisiae deletion strains, locus YOL147C, strain pex11, stronger effect = lower value 0.993 | S. cerevisiae deletion strains, locus YOR001W, strain rrp6, stronger effect = lower value 1.01 | S. cerevisiae deletion strains, locus YOR061W, strain CKA2, stronger effect = lower value 1.01 | S. cerevisiae deletion strains, locus YOR069W, strain VPS5, stronger effect = lower value 1.01 | S. cerevisiae deletion strains, locus YOR070C, strain gyp1, stronger effect = lower value 1 | S. cerevisiae deletion strains, locus YOR080W, strain dia2, stronger effect = lower value 0.995 | S. cerevisiae deletion strains, locus YOR083W, strain WHI5, stronger effect = lower value 0.994 | S. cerevisiae deletion strains, locus YOR106W, strain vam3, stronger effect = lower value 1.02 | S. cerevisiae deletion strains, locus YOR136W, strain idh2, stronger effect = lower value 0.991 | S. cerevisiae deletion strains, locus YOR144C, strain elg1, stronger effect = lower value 0.999 | S. cerevisiae deletion strains, locus YOR184W, strain ser1, stronger effect = lower value 0.983 | S. cerevisiae deletion strains, locus YOR231W, strain MKK1, stronger effect = lower value 1.08 | S. cerevisiae deletion strains, locus YOR265W, strain rbl2, stronger effect = lower value 1.01 | S. cerevisiae deletion strains, locus YOR270C, strain vph1, stronger effect = lower value 1.06 | S. cerevisiae deletion strains, locus YOR290C, strain snf2, stronger effect = lower value 0.998 | S. cerevisiae deletion strains, locus YOR316C, strain cot1, stronger effect = lower value 0.992 | S. cerevisiae deletion strains, locus YPL051W, strain arl3, stronger effect = lower value 1.01 | S. cerevisiae deletion strains, locus YPL055C, strain LGE1, stronger effect = lower value 1.06 | S. cerevisiae deletion strains, locus YPL078C, strain atp4, stronger effect = lower value 1.02 | S. cerevisiae deletion strains, locus YPL106C, strain sse1, stronger effect = lower value 0.973 | S. cerevisiae deletion strains, locus YPL240C, strain hsp82, stronger effect = lower value 0.996 | S. cerevisiae deletion strains, locus YPL241C, strain CIN2, stronger effect = lower value 1.02 | S. cerevisiae deletion strains, locus YPL256C, strain CLN2, stronger effect = lower value 1.05 | S. cerevisiae deletion strains, locus YPR119W, strain clb2, stronger effect = lower value 0.996 | S. cerevisiae deletion strains, locus YPR141C, strain kar3, stronger effect = lower value 0.993 | S. cerevisiae deletion strains, locus YPR163C, strain tif3, stronger effect = lower value 0.99 | S. cerevisiae deletion strains, locus YPR167C, strain met16, stronger effect = lower value 0.991 | S. cerevisiae deletion strains, strain wtn01, stronger effect = lower value 0.987 | S. cerevisiae strains, strain wild type, stronger effect = lower value 1.01
